Among the data in PubChem BioAssay (Tox21) are Potency and outcome values, retold here.

Structures are written as SMILES. A number with no mark means an inactive call. Inconclusive results are not listed. Calls of active or inactive are those of the source. Unless noted, calls follow the shape of the dose curve; as a rule, active = well fitted curve in the direction sought with a large enough effect in the repeat runs; inconclusive = weak or mixed curves; inactive = no such curve, though single readings can be large; an effect the other way counts as inactive or inconclusive.

The nature of assay [1]: qHTS assay to identify small molecule agonists of the sonic hedgehog signaling (Shh) pathway (AID 1259368; calls by dose curve;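 also: NIH/3T3-derived 3T3Gli1-Luc cells carrying a stable Gli1-driven firefly luciferase reporter; series mostly up to about 92 µM; nearly all actives have a fitted effect of over 15% in size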). A digest of the protocol:
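3T3Gli1-Luc (NIH/3T3 clone, stable Gli1-Luc); 4 hr pre-incubation, then cpd in DMSO 24 hr, 37 C/5% CO2; luciferase reagent 30 min RT; luminescence.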
(In qHTS, concentration-response curves come from the screen itself.)

The nature of assay [2]: qHTS assay to identify small molecule antagonists of the sonic hedgehog signaling (Shh) pathway (AID 1259369; calls by dose curve; also: nearly all actives have a fitted effect of over 45% in size; also: potency is read from the fitted curve at half-maximal effect). An outline of the steps: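 3T3Gli1-Luc, conditioned-medium-stimulated, 24hr cpd, 37C/5% CO2; Gli1-driven firefly Luc luminescence after 30min RT with luciferase reagent. Cells plated 4hr before cpd.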
Assay [3] has as its target Estrogen receptor beta (Homo sapiens) (UniProt Q92731). Description: qHTS assay to identify small molecule agonists of the estrogen receptor beta (ER-beta) signaling pathway (AID 1259377; active = well fitted activation curve with a large enough effect in the signal ratio in the repeat runs, not every such curve was filed as active; the % refers to the signal ratio). A digest of the protocol:
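HEK293T ER-beta-UAS-bla; 2% charcoal-stripped FBS; cells pre-incubated 6 hr, compound 16 hr, 37C/5% CO2; LiveBLAzer B/G FRET substrate 2 h RT; fluorescence intensity read.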

Assay [4] shares this target. Description: qHTS assay to identify small molecule antagonists of the estrogen receptor beta (ER-beta) signaling pathway (AID 1259378; active = well fitted inhibition curve with a large enough effect in the signal ratio in the repeat runs, not every such curve was filed as active; the % refers to the signal ratio). An outline of the steps: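 ER-beta-UAS-bla HEK293T (GripTite) cells in 2% charcoal-stripped FBS medium were preincubated 6 hr at 37C, dosed with compound, then stimulated with 1 nM E2 (final) for 16 hr; beta-lactamase reporter read by B/G FRET fluorescence after 2 hr substrate loading.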

Assay [5] in a line: qHTS assay to identify small molecule agonists of the androgen receptor (AR) signaling pathway in the presence of an antagonist - cell viability counter screen (AID 1259379).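 Also: MDA-kb2 human breast cancer cells carrying an MMTV luciferase reporter; series mostly up to about 92 µM; nearly all actives have a fitted effect of over 25% in size.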 An outline of the steps: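 Cells: MDA-kb2 (MMTV-luc, AR and GR elements), 3,000/well, 5 hr settle. Added: nilutamide 3.0uM final, then compounds (15 conc.). Incubation: 16 hr, 37C, no CO2. Read-out: CellTiter-Fluor, 1 hr, fluorescence.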

The nature of assay [6]: qHTS assay to identify small molecule agonists of the estrogen receptor beta (ER-beta) signaling pathway - cell viability counter screen (AID 1259380). Also: nearly all actives have a fitted effect of over 30% in size. An outline of the steps: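 HEK293T ER-beta-UAS-bla; 2% CS-FBS; 6 hr pre-plate, 16 hr cpd at 37C/5% CO2; LiveBLAzer read first, then CellTiter-Glo 30 min RT, luminescence.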
Assay [7] addresses Estrogen receptor (Homo sapiens) (UniProt P03372). Briefly: qHTS assay to identify small molecule agonists of the estrogen receptor alpha (ER-alpha) signaling pathway in the presence of an antagonist (AID 1259383; calls by dose curve; also: top concentration of the series differs between compounds; nearly all actives have a fitted effect of over 15% in size). An outline of the steps: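 VM7Luc4E2, endog. ER-alpha + 4×ERE-luc; charcoal-stripped FBS, phenol red-free, 5 d; 24hr plating; +10.0nM ICI-182,780 (final); cpds 15 conc, 22hr, 37C/5% CO2; ONE-Glo luminescence.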

Assay [8] in a line: qHTS assay to identify small molecule agonists or antagonists of the thyroid stimulating hormone receptor (TSHR) signaling pathway - wild type cell line counter screen (AID 1259384; calls by dose curve). A digest of the protocol:
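Wild-type HEK293 cells were plated 18 h at 37 C/5% CO2, pin-dosed with compound plus Ro20-1724 medium, held 30 min at room temperature, then given cAMP-d2 and anti-cAMP-cryptate; fluorescence was read after 1 h. Fifteen concentrations, triplicate.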

Assay [9] has as its target Thyrotropin receptor (Homo sapiens) (UniProt P16473). Briefly: qHTS assay to identify small molecule antagonists of the thyroid stimulating hormone receptor (TSHR) signaling pathway (AID 1259385; calls by dose curve; also: nearly all actives have a fitted effect of over 20% in size). A digest of the protocol:
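TSHR-HEK293 cells were plated and held 18 h at 37C/5% CO2, then given compound plus Ro20-1724 and stimulated with TSH at 1.5 ng/mL final. After 30 min at room temperature, cAMP was detected with cAMP-d2/anti-cAMP-cryptate (1 h) by fluorescence.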

The nature of assay [10]: qHTS assay to identify small molecule agonists of the estrogen receptor alpha (ER-alpha) signaling pathway in the presence of an antagonist - cell viability counter screen (AID 1259386).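 Also: series mostly up to about 92 µM; cells exposed to compounds for 22 h at 37 °C before the viability read; nearly all actives have a fitted effect of over 30% in size.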 An outline of the steps:
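VM7Luc4E2, stripped-serum pre-culture 5 d; 24hr plating; +ICI-182,780 10.0nM final; cpds 15 conc, 22hr, 37C/5% CO2; CellTiter-Fluor added at 21hr, fluorescence 1hr later.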

Assay [11] concerns the target Progesterone receptor (Homo sapiens) (UniProt P06401). Description: qHTS assay to identify small molecule agonists of the progesterone receptor (PR) signaling pathway (AID 1346784; calls by dose curve; also: nearly all actives have a fitted effect of over 30% in size). An outline of the steps:
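Beta-lactamase reporter read-out: after 16 hr compound treatment at 37C and a further 2 hr at room temperature with LiveBLAzer B/G FRET substrate, fluorescence was measured in PR-UAS-bla HEK 293T cells grown in 2% charcoal-stripped serum.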

Assay [12] has the same target. Description: qHTS assay to identify small molecule antagonists of the progesterone receptor (PR) signaling pathway (AID 1346795; active = well fitted inhibition curve with a large enough effect in the signal ratio in the repeat runs, not every such curve was filed as active; the % refers to the signal ratio; also: potency is read from the fitted curve at half-maximal effect). A digest of the protocol:
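Read-out is fluorescence from the LiveBLAzer B/G FRET substrate, cleaved by a UAS-controlled beta-lactamase in PR-UAS-bla HEK293T cells after 16 hr exposure to compound plus 1 nM promegestone (final), followed by 2 hr at room temperature.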

Assay [13] can be described thus: qHTS assay to identify small molecule antagonists of the progesterone receptor (PR) signaling pathway - cell viability counter screen (AID 1346798).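 Also: HEK293T PR-UAS-bla cells stimulated with the agonist R5020; series mostly up to about 92 µM; nearly all actives have a fitted effect of over 50% in size.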 A digest of the protocol:
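HEK293T PR-UAS-bla, 2% charcoal-stripped FBS; 4 hr pre-plate; cpd + R5020, 16 h 37C; LiveBLAzer read first; then CellTiter-Glo 30 min RT, luminescence.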

Assay [14] can be described thus: qHTS assay to identify small molecule agonists of the progesterone receptor (PR) signaling pathway - cell viability counter screen (AID 1346799; calls by dose curve; also: nearly all actives have a fitted effect of over 45% in size). A digest of the protocol: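 Luminescence from CellTiter-Glo, added after the beta-lactamase FRET read in the same wells, gave cytotoxicity in PR-UAS-bla HEK293T cells treated with compounds for 16 hr at 37C.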
Assay [15] is described as follows: qHTS assay to identify small molecule antagonists of the TGF-beta/Smad signaling pathway - cell viability counter screen (AID 1346824). Also: nearly all actives have a fitted effect of over 50% in size. A digest of the protocol:
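SBE-bla HEK 293T cells were plated overnight at 37 C, then given compounds in DMSO plus TGF-beta1 (added as 0.25 ng/mL solution) for 5 hr. After the bla read, CellTiter-Glo was added to the same wells and luminescence read after 30 min at room temperature.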

A short description of assay [16]: qHTS assay to identify small molecule agonists of the TGF-beta/Smad signaling pathway - cell viability counter screen (AID 1346829). Also: top concentration of the series differs between compounds; nearly all actives have a fitted effect of over 45% in size. A digest of the protocol:
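In parallel with the Smad reporter read, viability of HEK 293T cells stably carrying SBE-bla is quantified by ATP luminescence following 5 hr compound treatment.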

A short description of assay [17]: qHTS assay to identify small molecule agonists of the TGF-beta/Smad signaling pathway (AID 1346859; active = well fitted activation curve with a large enough effect in the signal ratio in the repeat runs, not every such curve was filed as active; the % refers to the signal ratio; also: series mostly up to about 77 µM). A digest of the protocol:
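SBE-bla HEK 293T, 4,000 cells/well, plated o/n; cpd in DMSO, 5 hr, 37 C/5% CO2; B/G FRET substrate 2 hr RT; ex 405, em 460/530 nm.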

The target of assay [18] is Thyrotropin-releasing hormone receptor (Homo sapiens) (UniProt P34981). Briefly: qHTS assay to identify small molecule antagonists of the thyrotropin-releasing hormone receptor (TRHR) signaling pathway (AID 1346877; active = well fitted inhibition curve with a large enough effect in the repeat runs, not every such curve was filed as active; also: series mostly up to about 51 µM). An outline of the steps:
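Intracellular calcium fluorescence, read kinetically every second over 3 min, reports TRH-evoked signalling in HEK293 cells carrying TRHR. Test compounds were added 5 min ahead of a 1 nM TRH challenge.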

Assay [19] in a line: qHTS assay to identify small molecule antagonists of the estrogen receptor beta (ER-beta) signaling pathway - cell viability counter screen (AID 1259382). Also: series mostly up to about 92 µM; nearly all actives have a fitted effect of over 55% in size. A digest of the protocol:
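Cells: ER-beta-UAS-bla HEK293T, 2,000/well, 2% CS-FBS, 6 hr settle. Cpd + E2 (1nM final), 16 hr, 37C/5% CO2. Bla FRET substrate 2 hr RT, then CellTiter-Glo 30 min RT, luminescence.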

Assay [20] deals with Androgen receptor (Homo sapiens) (UniProt P10275). Description: qHTS assay to identify small molecule agonists of the androgen receptor (AR) signaling pathway in the presence of an antagonist (AID 1259381; calls by dose curve; also: nearly all actives have a fitted effect of over 15% in size). An outline of the steps: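 MDA-kb2 cells, 3,000/well, rested 5hr at 37C/0% CO2 → nilutamide 3.0uM final or buffer → compounds, 15 conc. → 16hr at 37C → ONE-Glo, 30min RT → luminescence.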
Androgen receptor (Homo sapiens), sequence (P10275 whole entry, looked up): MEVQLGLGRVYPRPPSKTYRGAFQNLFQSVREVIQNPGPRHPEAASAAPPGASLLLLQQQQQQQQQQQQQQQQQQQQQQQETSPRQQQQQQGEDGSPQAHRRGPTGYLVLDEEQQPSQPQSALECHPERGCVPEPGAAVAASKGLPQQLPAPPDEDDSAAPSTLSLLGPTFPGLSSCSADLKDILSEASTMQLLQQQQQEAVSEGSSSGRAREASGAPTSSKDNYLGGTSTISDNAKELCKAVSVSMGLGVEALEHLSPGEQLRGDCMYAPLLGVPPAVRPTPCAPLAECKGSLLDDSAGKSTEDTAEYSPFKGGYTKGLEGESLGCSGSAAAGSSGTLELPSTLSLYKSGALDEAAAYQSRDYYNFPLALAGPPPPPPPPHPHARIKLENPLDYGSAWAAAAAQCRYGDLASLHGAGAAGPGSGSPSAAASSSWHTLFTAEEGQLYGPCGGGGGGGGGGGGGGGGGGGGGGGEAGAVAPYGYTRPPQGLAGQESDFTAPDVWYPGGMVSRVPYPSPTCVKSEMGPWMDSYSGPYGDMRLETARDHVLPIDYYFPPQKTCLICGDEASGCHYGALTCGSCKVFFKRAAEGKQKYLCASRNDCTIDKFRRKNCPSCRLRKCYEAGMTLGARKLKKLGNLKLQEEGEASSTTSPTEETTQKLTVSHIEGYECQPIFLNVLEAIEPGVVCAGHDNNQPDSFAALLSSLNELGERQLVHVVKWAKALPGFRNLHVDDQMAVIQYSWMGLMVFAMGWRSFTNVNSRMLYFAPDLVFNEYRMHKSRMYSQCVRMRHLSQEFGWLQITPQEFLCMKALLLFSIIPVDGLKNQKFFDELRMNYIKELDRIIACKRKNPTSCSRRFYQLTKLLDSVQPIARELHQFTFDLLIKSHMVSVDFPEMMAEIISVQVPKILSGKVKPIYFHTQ

Progesterone receptor (Homo sapiens), sequence (P06401 whole entry, looked up): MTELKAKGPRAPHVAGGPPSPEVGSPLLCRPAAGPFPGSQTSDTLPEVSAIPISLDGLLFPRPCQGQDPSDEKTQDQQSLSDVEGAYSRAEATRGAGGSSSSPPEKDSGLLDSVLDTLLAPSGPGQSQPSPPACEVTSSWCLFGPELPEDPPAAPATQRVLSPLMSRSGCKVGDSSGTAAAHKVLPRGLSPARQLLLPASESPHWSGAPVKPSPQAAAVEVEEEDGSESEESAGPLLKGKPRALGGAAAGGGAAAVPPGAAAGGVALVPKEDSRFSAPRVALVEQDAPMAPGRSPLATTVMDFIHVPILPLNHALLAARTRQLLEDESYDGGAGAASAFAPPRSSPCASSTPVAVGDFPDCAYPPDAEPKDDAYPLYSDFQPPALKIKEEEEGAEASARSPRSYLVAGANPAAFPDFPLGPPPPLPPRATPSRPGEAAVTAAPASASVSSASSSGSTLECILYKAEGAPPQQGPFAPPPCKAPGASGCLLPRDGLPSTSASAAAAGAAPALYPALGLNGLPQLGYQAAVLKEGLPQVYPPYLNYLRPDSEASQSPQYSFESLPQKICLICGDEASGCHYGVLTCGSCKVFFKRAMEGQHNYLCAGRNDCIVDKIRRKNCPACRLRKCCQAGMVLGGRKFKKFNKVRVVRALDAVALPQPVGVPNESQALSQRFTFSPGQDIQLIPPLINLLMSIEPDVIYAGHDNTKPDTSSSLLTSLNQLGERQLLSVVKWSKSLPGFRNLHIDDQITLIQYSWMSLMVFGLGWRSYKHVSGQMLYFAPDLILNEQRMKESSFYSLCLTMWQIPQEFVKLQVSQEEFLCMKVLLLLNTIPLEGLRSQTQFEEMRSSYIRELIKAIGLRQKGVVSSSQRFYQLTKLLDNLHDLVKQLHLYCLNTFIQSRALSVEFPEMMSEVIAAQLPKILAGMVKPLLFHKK
Thyrotropin-releasing hormone receptor (Homo sapiens), sequence (P34981 whole entry, looked up): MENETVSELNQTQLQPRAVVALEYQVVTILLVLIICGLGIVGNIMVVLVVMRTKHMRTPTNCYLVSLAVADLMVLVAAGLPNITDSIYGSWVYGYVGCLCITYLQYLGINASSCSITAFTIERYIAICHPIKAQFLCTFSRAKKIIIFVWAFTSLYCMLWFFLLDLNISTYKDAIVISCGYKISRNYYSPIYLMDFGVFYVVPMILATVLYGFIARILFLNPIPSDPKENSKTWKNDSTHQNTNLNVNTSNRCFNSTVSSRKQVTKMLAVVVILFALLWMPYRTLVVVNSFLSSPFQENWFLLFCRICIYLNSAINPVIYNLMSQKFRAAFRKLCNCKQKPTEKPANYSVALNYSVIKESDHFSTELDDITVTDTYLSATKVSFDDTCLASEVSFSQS
Estrogen receptor (Homo sapiens), sequence (P03372 whole entry, looked up): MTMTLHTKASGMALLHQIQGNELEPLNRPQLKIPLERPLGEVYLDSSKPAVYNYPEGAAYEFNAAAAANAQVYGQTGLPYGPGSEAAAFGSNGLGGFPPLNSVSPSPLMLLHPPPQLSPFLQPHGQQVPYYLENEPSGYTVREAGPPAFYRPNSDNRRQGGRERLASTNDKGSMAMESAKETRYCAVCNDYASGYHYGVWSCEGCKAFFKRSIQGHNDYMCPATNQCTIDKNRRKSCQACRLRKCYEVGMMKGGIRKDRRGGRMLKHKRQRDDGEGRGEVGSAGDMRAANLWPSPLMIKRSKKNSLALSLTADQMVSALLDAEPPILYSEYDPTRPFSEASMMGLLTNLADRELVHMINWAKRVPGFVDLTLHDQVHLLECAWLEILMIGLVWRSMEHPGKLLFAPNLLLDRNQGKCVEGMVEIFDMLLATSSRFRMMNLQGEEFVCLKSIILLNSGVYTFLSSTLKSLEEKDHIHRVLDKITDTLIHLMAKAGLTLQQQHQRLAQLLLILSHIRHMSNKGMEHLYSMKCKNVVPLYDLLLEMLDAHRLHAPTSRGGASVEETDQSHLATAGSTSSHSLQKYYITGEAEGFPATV
Estrogen receptor beta (Homo sapiens), sequence (Q92731 whole entry, looked up): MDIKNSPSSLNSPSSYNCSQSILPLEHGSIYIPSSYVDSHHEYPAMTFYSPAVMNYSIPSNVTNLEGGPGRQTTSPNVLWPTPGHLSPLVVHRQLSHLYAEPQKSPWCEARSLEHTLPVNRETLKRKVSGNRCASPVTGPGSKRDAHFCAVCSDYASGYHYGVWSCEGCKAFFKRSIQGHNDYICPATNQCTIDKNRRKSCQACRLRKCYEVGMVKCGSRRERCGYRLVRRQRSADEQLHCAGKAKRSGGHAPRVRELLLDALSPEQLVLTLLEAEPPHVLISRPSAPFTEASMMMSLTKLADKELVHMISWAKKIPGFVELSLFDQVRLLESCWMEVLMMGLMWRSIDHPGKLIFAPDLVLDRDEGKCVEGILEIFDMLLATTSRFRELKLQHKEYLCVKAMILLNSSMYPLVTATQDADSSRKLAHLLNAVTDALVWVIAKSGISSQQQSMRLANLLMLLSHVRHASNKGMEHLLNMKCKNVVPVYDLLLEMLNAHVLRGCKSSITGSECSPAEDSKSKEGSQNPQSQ
Thyrotropin receptor (Homo sapiens), sequence (P16473 whole entry, looked up): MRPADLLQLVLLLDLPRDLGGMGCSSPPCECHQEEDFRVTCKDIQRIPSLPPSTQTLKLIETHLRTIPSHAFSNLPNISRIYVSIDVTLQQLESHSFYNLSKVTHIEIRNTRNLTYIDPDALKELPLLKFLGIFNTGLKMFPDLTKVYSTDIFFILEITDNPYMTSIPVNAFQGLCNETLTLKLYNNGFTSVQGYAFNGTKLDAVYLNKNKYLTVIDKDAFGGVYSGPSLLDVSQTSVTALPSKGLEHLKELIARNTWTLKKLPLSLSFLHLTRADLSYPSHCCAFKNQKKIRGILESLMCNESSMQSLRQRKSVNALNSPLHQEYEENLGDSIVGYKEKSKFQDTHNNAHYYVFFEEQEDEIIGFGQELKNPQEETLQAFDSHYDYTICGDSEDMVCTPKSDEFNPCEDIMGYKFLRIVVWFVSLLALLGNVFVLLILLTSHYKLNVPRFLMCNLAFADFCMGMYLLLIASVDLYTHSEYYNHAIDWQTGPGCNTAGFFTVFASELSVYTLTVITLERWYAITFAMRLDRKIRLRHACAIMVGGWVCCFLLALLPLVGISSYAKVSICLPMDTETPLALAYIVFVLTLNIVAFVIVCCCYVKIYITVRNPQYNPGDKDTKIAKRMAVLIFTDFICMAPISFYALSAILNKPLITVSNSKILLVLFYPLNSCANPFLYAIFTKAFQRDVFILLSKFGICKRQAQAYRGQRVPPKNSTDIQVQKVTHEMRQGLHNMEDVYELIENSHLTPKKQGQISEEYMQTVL

Take `CC(C)c1ccc(C#N)cc1`: the Potency result in assay [1], in assay [2], in assay [3], in assay [4], in assay [5] and in assay [6] was “inactive” in each case. Further, the Potency entry in assay [7], in [8], in assay [9], in [10], in assay [11] and in assay [12] was “inactive” in each case. Also, the Potency result in assay [13], in assay [14], in assay [16] and in assay [17] was “inactive” each time. The call in assay [15] and in assay [18] was inactive.

For `CCCOC(=O)c1c(Cl)c(Cl)c(Cl)c(Cl)c1C(=O)OCCC`, the Potency result in [1], in assay [2], in assay [3], in assay [4], in assay [5] and in assay [6] was “inactive” throughout. The Potency result in [19], in assay [10], in [11], in [13], in assay [14] and in assay [16] was “inactive” in each case. Moreover, the Potency result in [17] is “inactive”. Also, the Potency in assay [12] is 17.2 µM (active). In addition, the outcome in assay [18] was inactive.

For the compound `C=CC(=O)O`, the Potency entry in assay [1], in [2], in [3], in assay [4], in assay [5] and in assay [6] was “inactive” each time. For the same compound, the Potency entry in [19], in assay [7], in assay [8], in [9], in assay [10] and in assay [11] was “inactive” each time. The Potency entry in [12], in [13], in [16] and in [17] was “inactive” each time. Besides, in assay [15], the outcome was inactive.

On to `CCC(CO)(CO)CO`, for which the Potency result in assay [1], in assay [2], in [3], in [4], in assay [5] and in [6] was “inactive” each time. Also, the Potency result in assay [20], in [19], in assay [8], in assay [9], in [10] and in assay [11] was “inactive” in each case. The Potency entry in [12], in [13], in assay [16] and in [17] was “inactive” each time. Moreover, in assay [18], the compound was classed as inactive.

With `O=CNNC=O`, the Potency entry in assay [1], in assay [2], in assay [3], in assay [4], in assay [5] and in assay [6] was “inactive” each time. Further, the Potency result in [19], in [7], in assay [8], in [9], in assay [10] and in assay [11] was “inactive” in each case. Also, the Potency entry in assay [12], in [13], in assay [14], in [16] and in assay [17] was “inactive” each time. For the same compound, the result in assay [15] and in [18] was inactive.

Take `CC(C)(O)c1coc(S(=O)(=O)NC(=O)Nc2c3c(cc4c2CCC4)CCC3)c1`: the Potency entry in [1], in [3], in assay [4], in assay [5], in assay [6] and in assay [19] was “inactive” each time. Also, the Potency entry in assay [8], in [9], in assay [10], in assay [11], in assay [12] and in assay [13] was “inactive” in each case. Moreover, the Potency entry in [16] and in assay [17] was “inactive” throughout. The Potency in [2] was 54.5 µM (active). Moreover, the compound was called inactive in assay [15] and in assay [18].

Consider `CCCCOCCOC(=O)c1cccnc1`, for which the Potency entry in [1], in assay [2], in [3], in [4], in assay [5] and in [6] was “inactive” each time. For the same compound, the Potency result in [20], in [19], in [7], in assay [8], in [9] and in assay [10] was “inactive” throughout. Further, the Potency result in assay [11], in assay [12], in [13], in assay [16] and in [17] was “inactive” each time. Further, the outcome in assay [15] and in assay [18] was inactive.
